For part of these data: Potency and affinity values are given separately. The source made the active and inactive calls.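 How the source made its calls, unless noted: active means calcium signal rise above buffer-control mean plus 5 SD in both duplicates, and also a hit in the primary screen; inactive means the rest.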
What was measured:
[1] = tested on: TRPC4 beta (transient receptor potential cation channel C4), mouse; assay: activators of mouse TRPC4 channel, confirmation, cell-based, Fluo4 calcium, HEK293 TRPC4beta/mu-opioid, duplicates, 10 µM (AID 2426;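 active means fluorescence ratio normalized to control raised more than 50% in primary screen plus both repeat runs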;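 on activation: percent rise of integrated ratio over buffer wells lacking compound which define 0%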); conditions: Fluo4 calcium fluorescence, at 10 µM; stronger effect = higher value
[2] = tested on: transient receptor potential cation channel C4 beta (TRPC4), mouse; assay: activators of mouse TRPC4 channel, confirmation, cell-based, second round, Fluo4, HEK293 TRPC4beta/mu-opioid, 1 µM (AID 2461;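 active means primary screen active and over 50% activation in each of two duplicate runs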); conditions: Fluo4 calcium fluorescence, at 1 µM; stronger effect = higher value
[3] = tested on: TRPC4 (transient receptor potential cation channel C4 beta), mouse; assay: positive allosteric modulators of mouse TRPC4, confirmation, cell-based, second round, Fluo-4, HEK293 TRPC4beta/mu-opioid, 1 µM (AID 2554;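 active means primary screen hit whose fluorescence ratio, in both repeats, exceeds the weak agonist control mean by 3 SD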); conditions: DAMGO EC20, Fluo-4 calcium flux, at 1 µM; stronger effect = higher value
[4] = tested on: TRPC4 beta (transient receptor potential cation channel C4), mouse; assay: positive allosteric modulators of mouse TRPC4, confirmation, cell-based, Fluo-4, HEK293 TRPC4beta/mu-opioid (AID 2555;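 active means primary screen hit whose calcium fluorescence ratio, in both repeats, exceeds the weak agonist control mean by 3 SD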); conditions: DAMGO EC20, Fluo-4 calcium flux, at 10 µM; stronger effect = higher value
[5] = target: Short transient receptor potential channel 4 (Mus musculus) (UniProt Q9QUQ5); assay: inhibitors of mouse TRPC4 channel, confirmation, cell-based, Fluo4, HEK293 TRPC4beta/mu-opioid (AID 2636;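 active means calcium signal cut by more than 3 SD below the full-agonist control yet still positive, in both repeats and the earlier primary screen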); conditions: DAMGO, Fluo4 calcium flux, at 10 µM; stronger effect = higher value
Short transient receptor potential channel 4 (Mus musculus), sequence (Q9QUQ5 whole entry, looked up): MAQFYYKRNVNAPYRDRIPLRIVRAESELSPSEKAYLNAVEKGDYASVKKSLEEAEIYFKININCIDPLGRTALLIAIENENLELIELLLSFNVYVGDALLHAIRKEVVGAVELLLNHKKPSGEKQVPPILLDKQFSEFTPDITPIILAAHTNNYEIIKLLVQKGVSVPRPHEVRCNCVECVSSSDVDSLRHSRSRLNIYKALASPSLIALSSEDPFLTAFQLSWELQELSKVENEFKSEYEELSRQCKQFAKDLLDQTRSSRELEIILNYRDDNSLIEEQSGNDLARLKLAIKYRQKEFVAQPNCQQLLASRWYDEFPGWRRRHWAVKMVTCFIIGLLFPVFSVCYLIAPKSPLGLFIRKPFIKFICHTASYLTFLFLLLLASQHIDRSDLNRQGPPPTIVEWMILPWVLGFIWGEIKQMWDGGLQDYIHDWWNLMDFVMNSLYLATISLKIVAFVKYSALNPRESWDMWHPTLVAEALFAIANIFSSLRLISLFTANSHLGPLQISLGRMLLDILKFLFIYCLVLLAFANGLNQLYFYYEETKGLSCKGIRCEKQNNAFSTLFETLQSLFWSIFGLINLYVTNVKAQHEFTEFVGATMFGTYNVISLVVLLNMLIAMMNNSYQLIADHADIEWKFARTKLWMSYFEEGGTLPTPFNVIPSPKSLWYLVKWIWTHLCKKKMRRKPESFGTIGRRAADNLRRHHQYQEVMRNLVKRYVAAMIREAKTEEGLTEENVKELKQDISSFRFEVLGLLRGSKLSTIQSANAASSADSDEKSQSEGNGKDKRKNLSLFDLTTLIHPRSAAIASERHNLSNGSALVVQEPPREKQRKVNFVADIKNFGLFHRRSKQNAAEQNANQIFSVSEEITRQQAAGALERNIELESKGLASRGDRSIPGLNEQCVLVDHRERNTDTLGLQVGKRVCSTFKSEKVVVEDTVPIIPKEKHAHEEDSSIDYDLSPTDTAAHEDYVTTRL

[6] = target: Short transient receptor potential channel 4 (Mus musculus) (UniProt Q9QUQ5); assay: inhibitors of mouse TRPC4 channel, confirmation, cell-based, second round, Fluo4, HEK293 TRPC4beta/mu-opioid, 1 µM (AID 2637;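 active means calcium signal ratio cut to more than 3 SD under the fully stimulated control mean yet still positive, in both repeats and the primary screen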); conditions: Fluo4 calcium flux, DAMGO, at 1 µM; stronger effect = higher value
[7] = target: Short transient receptor potential channel 4 (Mus musculus) (UniProt Q9QUQ5); assay: mouse TRPC4 channel activators, dose response, cell-based, HEK293 TRPC4/mu-opioid, Fluo-4 calcium (AID 434937;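 active means primary screen activator hit with a dose response curve and TRPC4 channel activation at any tested dose; inactive means no activation, no dose response, or not a primary hit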)
[8] = target: Short transient receptor potential channel 4 (Mus musculus) (UniProt Q9QUQ5); assay: TRPC4 positive allosteric modulators, dose response, cell-based, HEK293 TRPC4/mu-opioid, Fluo-4 calcium, EC20 DAMGO (AID 434941;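 active means earlier screen potentiator hit that boosts the TRPC4 ion channel at some dose, with a dose response; inactive means no potentiation, no dose response, or not a prior hit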;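 further: calcium entry triggered by an EC20 dose of DAMGO at the co-expressed mu-opioid receptor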)
[9] = target: Short transient receptor potential channel 4 (Mus musculus) (UniProt Q9QUQ5); assay: mouse TRPC4 channel inhibitors, dose response, cell-based, HEK293 TRPC4/mu-opioid, Fluo-4 calcium (AID 434942;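 active means primary screen inhibitor hit that blocks the TRPC4 channel at some tested dose, yielding a dose curve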)
[10] = target: Short transient receptor potential channel 6 (Mus musculus) (UniProt Q61143); assay: inhibition of mouse TRPC6 channel, confirmation, selectivity assay for TRPC4 inhibitor project, cell-based, HEK293, membrane potential dye, duplicate (AID 434948;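 active means active in primary screen and both duplicates, each dropping signal beyond three positive-control SD with fluorescence still positive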); conditions: HEK293 TRPC6, membrane potential dye fluorescence, at 10 µM, stimulated with maximal-effect acetylcholine; stronger effect = higher value
Short transient receptor potential channel 6 (Mus musculus), sequence (Q61143 whole entry, looked up): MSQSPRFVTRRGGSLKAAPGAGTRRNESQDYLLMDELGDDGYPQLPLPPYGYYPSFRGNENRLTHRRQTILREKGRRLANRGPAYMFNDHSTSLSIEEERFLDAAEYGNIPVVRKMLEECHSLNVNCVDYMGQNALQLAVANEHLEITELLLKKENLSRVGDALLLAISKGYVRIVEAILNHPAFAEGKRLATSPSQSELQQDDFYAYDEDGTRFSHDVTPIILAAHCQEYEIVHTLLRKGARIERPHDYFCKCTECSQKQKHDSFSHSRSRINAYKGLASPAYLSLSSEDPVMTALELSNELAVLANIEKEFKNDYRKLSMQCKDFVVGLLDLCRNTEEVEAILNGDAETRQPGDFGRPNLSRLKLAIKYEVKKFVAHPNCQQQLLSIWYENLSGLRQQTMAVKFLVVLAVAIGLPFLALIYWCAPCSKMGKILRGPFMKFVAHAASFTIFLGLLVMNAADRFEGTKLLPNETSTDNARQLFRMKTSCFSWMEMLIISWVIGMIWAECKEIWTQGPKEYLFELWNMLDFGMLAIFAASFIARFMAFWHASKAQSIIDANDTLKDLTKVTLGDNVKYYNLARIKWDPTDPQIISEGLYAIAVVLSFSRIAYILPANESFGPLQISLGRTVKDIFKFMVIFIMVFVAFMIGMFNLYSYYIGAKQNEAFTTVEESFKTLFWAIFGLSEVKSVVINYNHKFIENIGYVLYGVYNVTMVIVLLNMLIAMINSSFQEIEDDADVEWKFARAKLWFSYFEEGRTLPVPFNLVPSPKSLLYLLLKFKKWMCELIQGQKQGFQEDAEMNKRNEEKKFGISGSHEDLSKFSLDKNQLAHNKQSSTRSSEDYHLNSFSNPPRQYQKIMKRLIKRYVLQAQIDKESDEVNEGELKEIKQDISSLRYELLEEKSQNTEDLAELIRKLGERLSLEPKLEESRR

[11] = target: Short transient receptor potential channel 6 (Mus musculus) (UniProt Q61143); assay: activation of mouse TRPC6 channel, confirmation, selectivity assay for TRPC4 activator project, cell-based, HEK293, membrane potential dye, duplicate (AID 434950;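 active means membrane potential signal rise above negative control mean plus 3 SD in both duplicates, also active in the earlier TRPC4 screen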); conditions: HEK293 TRPC6, membrane potential fluorescence, at 10 µM; stronger effect = higher value
[12] = target: Short transient receptor potential channel 6 (Mus musculus) (UniProt Q61143); assay: TRPC6 potentiation by TRPC4 potentiator hits, confirmation, selectivity assay for TRPC4 potentiator project, HEK293 cells, membrane potential dye, duplicate (AID 434952;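 active means compound raising the membrane signal above positive-control mean plus 3 SD in both repeats, and a primary screen hit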); conditions: HEK293 TRPC6, membrane potential dye fluorescence, at 10 µM, maximal acetylcholine added after compound; stronger effect = higher value
[13] = target: Short transient receptor potential channel 4 (Mus musculus) (UniProt Q9QUQ5); assay: calcium flux activators in TRPC4/5HT1a cells, counter-screen for TRPC4 activator project, cell-based, second counter screen, HEK293 TRPC4/5HT1a, Fluo-4 (AID 434977); conditions: Fluo-4 calcium flux, at 10 µM; stronger effect = higher value
[14] = calcium flux inhibitors in TRPC4/5HT1a cells, confirmation, counter-screen for TRPC4 inhibitor project, cell-based, second counter screen, HEK293 TRPC4/5HT1a, Fluo-4 (AID 434978;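 active means primary screen active whose calcium signal fell more than 3 SD beyond the full-serotonin control mean in both duplicate plates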;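 further: serotonin given first at submaximal then at maximal dose after compound preincubation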); conditions: Fluo-4 calcium flux, at 10 µM, serotonin added to trigger calcium flux; stronger effect = higher value
[15] = tested on: TRPC4 (mouse), co-expressed with 5HT1a in HEK293; assay: calcium flux potentiators in TRPC4/5HT1a cells, confirmation, counter-screen for TRPC4 potentiator project, cell-based, second counter screen, HEK293 TRPC4/5HT1a, Fluo-4 (AID 434979;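 active means signal rise over 3 SD above mean of control wells given weak agonist, in both repeats and first screen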); conditions: Fluo-4 calcium flux, at 10 µM, serotonin added at its EC20 dose; stronger effect = higher value
[16] = calcium flux activation in mu-opioid HEK293 cells, confirmation, counter-screen for TRPC4 activator project, cell-based, HEK293 mu-opioid receptor line (AID 449723;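 active means hit in primary screen, with calcium signal over 5 SD above buffer well mean in both duplicates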;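 further: counter screen cells carry the mu-opioid receptor alone and lack TRPC4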); conditions: Fluo-4 calcium fluorescence, at 10 µM; stronger effect = higher value
[17] = calcium flux enhancement in mu-opioid HEK293 cells, confirmation, counter-screen for TRPC4 allosteric potentiator project, cell-based, HEK293 mu-opioid receptor line (AID 449724;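 active means calcium signal rise more than 3 SD above the low-dose agonist control mean, in both duplicate plates and the primary screen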); conditions: Fluo-4 calcium flux, at 10 µM, compound added before EC20 DAMGO stimulus; stronger effect = higher value

CC(=O)OCC1O[C@@H](O[C@@H]2C[C@H]3C(C)(C)[C@H](OC(C)=O)CC[C@]3(C)[C@H]3CC[C@]45C[C@]4(CC[C@H]5[C@@H](C)C[C@@H](O)[C@H](O)C(C)(C)O)[C@@]32C)[C@H](O)[C@@H](O)[C@@H]1O (stereo not given in full)
active: activation [1] 173% | activation [16] 28.8%
inactive: outcome [2] | outcome [3] | outcome [4] | outcome [5] | outcome [6] | outcome [7] | outcome [8] | outcome [9] | outcome [10] | outcome [11] | outcome [12] | outcome [13] | outcome [14] | outcome [15] | outcome [17]

O=[N+]([O-])c1cc(Cl)cc(/C=N/NC(=S)Nc2ccc(S(=O)(=O)N3CCOCC3)cc2)c1O
inactive: outcome [1] | outcome [2] | outcome [3] | outcome [5] | outcome [6] | outcome [7] | outcome [8] | outcome [9] | outcome [10] | outcome [11] | outcome [12] | outcome [13] | outcome [14] | outcome [16] | outcome [17]
active: potentiation [4] 15% | potentiation [15] 10.1%

CN1CCN(NC(=O)c2cccc(Br)c2)CC1
active: potentiation [3] 8% | potentiation [4] 18% | potentiation [15] 21.8%
inactive: outcome [1] | outcome [2] | outcome [5] | outcome [6] | outcome [7] | outcome [8] | outcome [9] | outcome [10] | outcome [11] | outcome [12] | outcome [13] | outcome [14] | outcome [16] | outcome [17]

COCCn1c(SCC(=O)Nc2ccc(S(=O)(=O)N3CCOCC3)cc2)nc2ccccc21
inactive: outcome [1] | outcome [2] | outcome [3] | outcome [5] | outcome [6] | outcome [7] | outcome [8] | outcome [9] | outcome [10] | outcome [11] | outcome [12] | outcome [13] | outcome [14] | outcome [16] | outcome [17]
active: potentiation [4] 12% | potentiation [15] 26.5%

COc1ccc(CCN(C)C(=O)c2cc(S(=O)(=O)N3CCCCC3)ccc2Cl)cc1OC
inactive: outcome [1] | outcome [2] | outcome [3] | outcome [4] | outcome [5] | outcome [6] | outcome [7] | outcome [8] | outcome [9] | outcome [10] | outcome [11] | outcome [12] | outcome [13] | outcome [14] | outcome [15] | outcome [16] | outcome [17]

CC(C)c1ccccc1NC(=S)NN(Cc1ccccc1)c1ccccc1
active: potentiation [4] 10% | potentiation [15] 43.9%
inactive: outcome [1] | outcome [2] | outcome [3] | outcome [5] | outcome [6] | outcome [7] | outcome [8] | outcome [9] | outcome [10] | outcome [11] | outcome [12] | outcome [13] | outcome [14] | outcome [16] | outcome [17]

COc1cc(S(=O)(=O)N2CCC(N3CCCCC3)CC2)ccc1-n1cnnn1
inactive: outcome [1] | outcome [2] | outcome [5] | outcome [6] | outcome [7] | outcome [8] | outcome [9] | outcome [10] | outcome [11] | outcome [12] | outcome [13] | outcome [14] | outcome [16] | outcome [17]
active: potentiation [3] 12% | potentiation [4] 8% | potentiation [15] 13.4%

Cc1ccc(Cl)cc1N1CCN(Cc2nc3ccsc3c(=O)[nH]2)CC1
active: potentiation [4] 25%
inactive: outcome [1] | outcome [2] | outcome [3] | outcome [5] | outcome [6] | outcome [7] | outcome [8] | outcome [9] | outcome [10] | outcome [11] | outcome [12] | outcome [13] | outcome [14] | outcome [15] | outcome [16] | outcome [17]

CCN1CCN(c2ccc(S(=O)(=O)N3CCCCC3)cc2NC(=O)c2cc3ccccc3o2)CC1
inactive: outcome [1] | outcome [2] | outcome [3] | outcome [5] | outcome [6] | outcome [7] | outcome [8] | outcome [9] | outcome [10] | outcome [11] | outcome [12] | outcome [13] | outcome [14] | outcome [16] | outcome [17]
active: potentiation [4] 27% | potentiation [15] 24.6%

COc1ccc(CCNC(=O)C2CCN(C(=O)c3ccc(C(C)(C)C)cc3)CC2)cc1
inactive: outcome [1] | outcome [2] | outcome [3] | outcome [4] | outcome [5] | outcome [6] | outcome [7] | outcome [8] | outcome [9] | outcome [10] | outcome [11] | outcome [12] | outcome [13] | outcome [14] | outcome [15] | outcome [16] | outcome [17]

Cc1cccc(C)c1OCC(=O)N1CC2(C)CC1CC(C)(C)C2 (stereo not given)
inactive: outcome [1] | outcome [2] | outcome [3] | outcome [4] | outcome [5] | outcome [6] | outcome [7] | outcome [8] | outcome [9] | outcome [10] | outcome [11] | outcome [12] | outcome [13] | outcome [14] | outcome [15] | outcome [16] | outcome [17]

Cc1ccsc1C(=O)OCC(=O)NCCNC(=O)COC(=O)c1sccc1C
inactive: outcome [1] | outcome [2] | outcome [3] | outcome [4] | outcome [5] | outcome [6] | outcome [7] | outcome [8] | outcome [9] | outcome [10] | outcome [11] | outcome [12] | outcome [13] | outcome [14] | outcome [15] | outcome [16] | outcome [17]

CC(C)(C)c1ccc(-c2nc3cc(N)ccc3o2)cc1
inactive: outcome [1] | outcome [2] | outcome [3] | outcome [4] | outcome [5] | outcome [6] | outcome [7] | outcome [8] | outcome [9] | outcome [10] | outcome [11] | outcome [12] | outcome [13] | outcome [14] | outcome [15] | outcome [16] | outcome [17]

CN(Cc1ccccc1)C(=O)c1oc(=O)c2ccccc2c1-c1ccccc1
active: potentiation [15] 9.58%
inactive: outcome [1] | outcome [2] | outcome [3] | outcome [4] | outcome [5] | outcome [6] | outcome [7] | outcome [8] | outcome [9] | outcome [10] | outcome [11] | outcome [12] | outcome [13] | outcome [14] | outcome [16] | outcome [17]

COc1ccccc1CCc1nnc(CCC(=O)NCCCOc2cccnc2)o1
active: inhibition [5] 48%
inactive: outcome [1] | outcome [2] | outcome [3] | outcome [4] | outcome [6] | outcome [7] | outcome [8] | outcome [9] | outcome [10] | outcome [11] | outcome [12] | outcome [13] | outcome [14] | outcome [15] | outcome [16] | outcome [17]

Source: PubChem BioAssay
